PubChem BioAssay
Activity calls are given as the source filed them.

Assays:
[1] = E. coli DRC41 culture turbidity changes, primary screen, E. coli filamentation inducer project, strain DRC41, OD650, 48 h (AID 1152);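 also: E. coli MC1000 strain DRC41 lacking acrAB efflux pump and sulA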; details: E. coli DRC41 (acrAB sulA), higher = more signal, called active from +8 up or from −8 down
[2] = small-molecule binders of probe aLefty1, primary screen, biochemical, small-molecule microarray, 635/667 nm fluorescence (AID 1153); details: higher = more signal;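 also: score merges spot fluorescence with signal-to-noise ratio from the scanned slide images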
[3] = PSAC antagonists in infected red cells, primary screen, cell-based, P. falciparum Indochina, OD700, 1 h (AID 1154); details: P. falciparum Indochina infected RBC osmotic lysis, higher = more signal, called active from +8 up or from −8 down
[4] = PSAC antagonists in infected red cells, primary screen, cell-based, P. falciparum Indochina, OD700, 2 h (AID 1155);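 also: lysis reports solute entry through the parasite surface anion channel PSAC; channel blockers reduce lysis of infected cells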; details: P. falciparum Indochina infected erythrocytes, osmotic lysis OD700; higher = more signal, called active from +8 up or from −8 down
[5] = osmotic lysis modulators in infected erythrocytes, primary screen, PSAC antagonist project, cell-based, P. falciparum Indochina, OD700, 3 h (AID 1156); details: higher = more signal, called active from +8 up or from −8 down
[6] = PSAC antagonists in infected red cells, primary screen, cell-based, P. falciparum Indochina, OD700, 18 h (AID 1157); details: P. falciparum Indochina infected erythrocytes, osmotic lysis OD700, 18 h; higher = more signal, called active from +8 up or from −8 down
[7] = modulators of S6 phosphorylation in cells, primary screen, cell-based, A549, cytoblot, luminescence, serum-stimulated (AID 1158); details: A549 phospho-S6 cytoblot, 5 h, higher = more signal;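 also: serum-stimulated A549 lung adenocarcinoma cells; signal is phosphorylated S6 detected by cytoblot immunostaining with HRP secondary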
[8] = target: NADPH oxidase 2 (Homo sapiens) (UniProt P04839); experiment: NOX2-dependent H2O2 signal modulators, primary screen, NOX inhibitor project, cell-based, HEK293-NOX2, PMA-stimulated, Amplex Red fluorescence (AID 1159); details: 45 min, higher = more signal, called active from +8 up or from −8 down; also: test concentration not given here
NADPH oxidase 2 (Homo sapiens), sequence (P04839 whole entry, looked up): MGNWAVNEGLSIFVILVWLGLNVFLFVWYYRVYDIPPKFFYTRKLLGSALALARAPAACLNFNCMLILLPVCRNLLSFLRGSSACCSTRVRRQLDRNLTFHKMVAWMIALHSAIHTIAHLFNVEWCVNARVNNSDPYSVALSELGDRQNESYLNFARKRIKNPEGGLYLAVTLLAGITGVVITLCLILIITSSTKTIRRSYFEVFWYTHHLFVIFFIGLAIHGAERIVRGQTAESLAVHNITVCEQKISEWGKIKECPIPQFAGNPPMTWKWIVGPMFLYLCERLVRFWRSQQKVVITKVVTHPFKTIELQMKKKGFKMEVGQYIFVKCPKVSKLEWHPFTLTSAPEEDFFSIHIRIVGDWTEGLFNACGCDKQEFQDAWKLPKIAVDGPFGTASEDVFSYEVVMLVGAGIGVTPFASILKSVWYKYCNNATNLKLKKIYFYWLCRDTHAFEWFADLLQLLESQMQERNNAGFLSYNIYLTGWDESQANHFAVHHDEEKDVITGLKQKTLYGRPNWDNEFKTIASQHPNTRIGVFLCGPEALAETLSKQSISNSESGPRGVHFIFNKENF

[9] = target: NADPH oxidase 4 (Homo sapiens) (UniProt Q9NPH5); experiment: NOX4-dependent H2O2 signal modulators, primary screen, NOX inhibitor project, cell-based, HEK293-NOX4, tetracycline-induced, Amplex Red fluorescence (AID 1160); details: 45 min, higher = more signal, called active from +8 up or from −8 down
NADPH oxidase 4 (Homo sapiens), sequence (Q9NPH5 whole entry, looked up): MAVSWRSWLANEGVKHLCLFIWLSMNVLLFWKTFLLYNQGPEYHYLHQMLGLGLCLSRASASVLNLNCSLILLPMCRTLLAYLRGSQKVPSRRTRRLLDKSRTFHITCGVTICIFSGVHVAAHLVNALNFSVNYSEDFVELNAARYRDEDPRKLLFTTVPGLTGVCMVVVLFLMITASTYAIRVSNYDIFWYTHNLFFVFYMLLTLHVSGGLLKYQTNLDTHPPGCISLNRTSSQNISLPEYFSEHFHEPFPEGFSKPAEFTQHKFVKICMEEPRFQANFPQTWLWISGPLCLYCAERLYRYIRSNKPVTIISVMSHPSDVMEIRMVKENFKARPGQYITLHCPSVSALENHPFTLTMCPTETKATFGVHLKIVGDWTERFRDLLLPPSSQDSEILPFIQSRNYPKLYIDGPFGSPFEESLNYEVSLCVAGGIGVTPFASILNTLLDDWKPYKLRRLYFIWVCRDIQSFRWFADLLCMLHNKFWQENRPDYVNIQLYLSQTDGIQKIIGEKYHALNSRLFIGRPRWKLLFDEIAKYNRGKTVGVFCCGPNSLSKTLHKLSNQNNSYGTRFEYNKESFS

[10] = target: NADPH oxidase 5 (Homo sapiens) (UniProt Q96PH1); experiment: NOX5-dependent H2O2 signal modulators, primary screen, NOX inhibitor project, cell-based, HEK293-NOX5, Amplex Red fluorescence (AID 1161); details: HEK293-NOX5, ionomycin, 45 min, higher = more signal
NADPH oxidase 5 (Homo sapiens), sequence (Q96PH1 whole entry, looked up): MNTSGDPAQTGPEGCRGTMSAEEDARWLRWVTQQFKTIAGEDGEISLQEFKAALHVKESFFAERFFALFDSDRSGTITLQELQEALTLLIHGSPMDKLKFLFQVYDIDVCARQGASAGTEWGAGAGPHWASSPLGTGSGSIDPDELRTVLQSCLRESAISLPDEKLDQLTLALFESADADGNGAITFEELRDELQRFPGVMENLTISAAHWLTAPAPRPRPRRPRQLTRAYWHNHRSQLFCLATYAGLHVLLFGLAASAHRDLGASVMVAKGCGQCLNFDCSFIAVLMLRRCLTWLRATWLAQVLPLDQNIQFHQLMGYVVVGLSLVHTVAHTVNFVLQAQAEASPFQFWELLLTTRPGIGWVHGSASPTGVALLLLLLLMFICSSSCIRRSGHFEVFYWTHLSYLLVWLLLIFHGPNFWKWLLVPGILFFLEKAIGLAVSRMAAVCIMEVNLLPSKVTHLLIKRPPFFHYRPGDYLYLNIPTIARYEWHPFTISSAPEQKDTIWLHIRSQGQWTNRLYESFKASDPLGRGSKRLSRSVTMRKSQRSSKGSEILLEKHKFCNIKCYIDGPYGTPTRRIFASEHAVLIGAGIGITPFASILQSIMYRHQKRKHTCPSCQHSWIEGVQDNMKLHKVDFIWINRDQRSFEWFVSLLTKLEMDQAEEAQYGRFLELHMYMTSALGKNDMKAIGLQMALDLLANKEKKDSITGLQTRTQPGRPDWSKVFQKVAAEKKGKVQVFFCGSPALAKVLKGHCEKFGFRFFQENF

[11] = A549 cell viability effects, profiling panel, calcein-AM fluorescence, 48 h, basal (AID 1162); details: higher = more signal; also: test concentration not given here
[12] = adipocyte viability effects, profiling panel, cell-based, 3T3-L1 adipocytes, calcein-AM fluorescence, 48 h, basal (AID 1163); details: 3T3-L1 adipocytes viability, higher = more signal; also: test concentration not given here
[13] = HepG2 cell viability effects, profiling panel, calcein-AM fluorescence, 48 h, basal (AID 1164); details: higher = more signal; also: test concentration not given here
[14] = MM1S cell viability effects, profiling panel, calcein-AM fluorescence, 48 h, basal (AID 1165); details: higher = more signal;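 also: viability of MM1S multiple myeloma cells under basal unstimulated conditions; test concentration not given here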
[15] = basal RPMI8226 viability, no added stimulus, profiling panel, cell-based, calcein-AM fluorescence, 48 h, PK04 Diversity Set (AID 1166); details: RPMI8226 myeloma viability, higher = more signal;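 also: cells grown under basal conditions without added stimulus; test concentration not given here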
[16] = basal HepG2 mitochondrial membrane potential changes, profiling panel, cell-based, JC-1 fluorescence, 24 h, 100 nL compound (AID 1167); details: higher = more signal; also: test concentration not given here
[17] = basal 3T3-L1 adipocyte mitochondrial potential changes, profiling panel, cell-based, JC-1 fluorescence, 3T3-L1 adipocytes, 24 h, 100 nL compound (AID 1168); details: JC-1 mitochondrial fluorescence, higher = more signal, called active from +8 up or from −8 down; also: test concentration not given here
[18] = basal RPMI8226 mitochondrial membrane potential changes, profiling panel, cell-based, JC-1 fluorescence, 24 h, 100 nL compound (AID 1169); details: RPMI8226 myeloma, JC-1 mitochondrial potential fluorescence, higher = more signal; also: test concentration not given here
[19] = basal MM1S mitochondrial membrane potential changes, profiling panel, cell-based, JC-1 fluorescence, 24 h, 100 nL compound (AID 1170); details: higher = more signal; also: test concentration not given here
[20] = A549 lung cancer cell viability effects, profiling panel, resazurin fluorescence, 24 h, PK04 Diversity Set (AID 1171); details: higher = more signal, called active from +8 up or from −8 down; also: test concentration not given here

C=CC[C@]1(C(N)=O)COC(c2ccc(OCCCO)cc2)=N1
z-score [1]: 1.3 (inactive)
composite z-score [2]: 0.269
z-score [3]: 3.06 (inactive)
z-score [4]: 0.167 (inactive)
z-score [5]: 0.111 (inactive)
z-score [6]: 0.322 (inactive)
z-score [7]: 0.537
z-score [8]: -2.3 (inactive)
z-score [9]: 0.13 (inactive)
z-score [10]: -0.131
z-score [11]: 0.669
z-score [12]: -0.793
z-score [13]: 0.0717
z-score [14]: 0.327
z-score [15]: 1.3
z-score [16]: 0.16
z-score [17]: 0.654 (inactive)
z-score [18]: 0.702
z-score [19]: -0.753
z-score [20]: 0.381 (inactive)

C=CCC(OC(C)=O)[C@@H]1[C@@H](N(Cc2ccc(-c3ccccc3)cc2)C(=O)Cc2ccc(F)cc2)c2cc(OCCCO)ccc2N1C(=O)c1ccc2ccccc2c1 (stereo not given in full)
z-score [1]: 0.185 (inactive)
composite z-score [2]: 0.193
z-score [3]: -0.0408 (inactive)
z-score [4]: 0.345 (inactive)
z-score [5]: -0.348 (inactive)
z-score [6]: 0.703 (inactive)
z-score [7]: -0.0772
z-score [8]: 0.719 (inactive)
z-score [9]: 0.587 (inactive)
z-score [10]: 1.82
z-score [11]: 0.444
z-score [12]: 0.0021
z-score [13]: 0.278
z-score [14]: -0.895
z-score [15]: -0.344
z-score [16]: 1.61
z-score [17]: -0.413 (inactive)
z-score [18]: -0.192
z-score [19]: 0.769
z-score [20]: 0.799 (inactive)

C=CCC(OC(C)=O)[C@@H]1[C@@H](N(Cc2cc3ccccc3o2)C(=O)Cc2ccc(OC)cc2)c2cc(OCCCO)ccc2N1C(=O)c1ccc2ccccc2c1 (stereo not given in full)
z-score [1]: -0.829 (inactive)
composite z-score [2]: -0.0252
z-score [3]: 2.31 (inactive)
z-score [4]: -0.0382 (inactive)
z-score [5]: 1.17 (inactive)
z-score [6]: -0.0343 (inactive)
z-score [7]: 0.559
z-score [8]: -1.16 (inactive)
z-score [9]: -1.26 (inactive)
z-score [10]: 1.14
z-score [11]: 0.0348
z-score [12]: 0.25
z-score [13]: 0.663
z-score [14]: 0.817
z-score [15]: -0.668
z-score [16]: 1.4
z-score [17]: -0.38 (inactive)
z-score [18]: -0.0277
z-score [19]: 1.11
z-score [20]: -1.34 (inactive)

CCOC(=O)C[C@H]1[C@H](OC(=O)c2ccc(-c3ccccc3)cc2)[C@@H](NC(=O)c2ccccc2)c2cc(OCCCO)ccc2N1C(=O)Cc1ccc(OC)cc1
z-score [1]: 0.118 (inactive)
composite z-score [2]: -0.0601
z-score [3]: 1.93 (inactive)
z-score [4]: 0.442 (inactive)
z-score [5]: -0.113 (inactive)
z-score [6]: 0.41 (inactive)
z-score [7]: -0.0916
z-score [8]: 1.31 (inactive)
z-score [9]: -0.847 (inactive)
z-score [10]: 2.5
z-score [11]: 0.437
z-score [12]: 0.0615
z-score [13]: 0.66
z-score [14]: -0.536
z-score [15]: -0.345
z-score [16]: 2.23
z-score [17]: 0.285 (inactive)
z-score [18]: 0.157
z-score [19]: 0.617
z-score [20]: -0.0451 (inactive)
